These results are taken from PubChem BioAssay (NCI).

Common to all, as to assay: NCI-60 one-dose screen, 48 h (100 = growth as untreated, 0 = no growth, -100 = all killed)
The subject of one test is SR leukemia. Conditions: 10 µM unless noted.
A further test relates to OVCAR-8 ovarian. Conditions: 10 µM unless noted.
The next test relates to OVCAR-5 ovarian. The note with it: 10 µM unless noted.
A further test deals with OVCAR-4 ovarian. Conditions: 10 µM unless noted.
For another test, the system named is IGROV1 ovarian. Conditions: 10 µM unless noted.
A further test deals with OVCAR-3 ovarian. The note with it: 10 µM unless noted.
A further test has as its system HS 578T breast. The note with it: 10 µM unless noted.
For a further test, the system named is NCI/ADR-RES ovarian. The note with it: 10 µM unless noted.
In a further test the test system is BT-549 breast. The note with it: 10 µM unless noted.
For another test, the system named is MDA-MB-435 melanoma. The note with it: 10 µM unless noted.
For another test, the system named is SW-620 colon. The note with it: 10 µM unless noted.
The test system of a further test is MCF7 breast. The note with it: 10 µM unless noted.
Another test concerns HCC-2998 colon. Conditions: 10 µM unless noted.
In another test the test system is KM12 colon. The note with it: 10 µM unless noted.
Another test concerns RPMI-8226 leukemia. Conditions: 10 µM.
In a further test the test system is SK-OV-3 ovarian. The note with it: 10 µM.
For a further test, the system named is T-47D breast. The note with it: 10 µM.
For a further test, the system named is HCT-116 colon. The note with it: 10 µM unless noted.

Compounds without any hit were thinned out: in the full panel of roughly 83,000, 20% have a hit.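 Assay: single dose, 48 h. Readout: percent growth (0 = no net growth; negative = cell death). Active: <10.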 Unmarked numbers belong to inactive results. Active and inactive are the calls of the source.

As to `Fc1c[c-]c(-c2ccccn2)c(F)c1.Fc1c[c-]c(-c2ccccn2)c(F)c1.[Cl][Pt+].[Cl][Pt+].c1ccc([PH+](C[PH+](c2ccccc2)c2ccccc2)c2ccccc2)cc1`, the growth was 19.7% with SR leukemia; 15.1% with OVCAR-8 ovarian; 49.2% with OVCAR-5 ovarian; 6.98% (active) with OVCAR-4 ovarian; 21.2% with IGROV1 ovarian; 7.81% (active) in the test with OVCAR-3 ovarian. Moreover, the growth with HS 578T breast is 26.1%; with NCI/ADR-RES ovarian, 97.9%; with BT-549 breast it was 15.8%; in the test on MDA-MB-435 melanoma, 5.73% (active); in the test with SW-620 colon, 15.5%; in the test on MCF7 breast, 8.56% (active). Besides, the growth in the test with HCC-2998 colon is 22.4%; in the test with KM12 colon, 12.3%.
Take `CC1CCCCN1S(=O)(=O)c1ccc(CN=C=S)cc1` (centres undefined): the growth with SR leukemia is 5.92% (active); in the test with OVCAR-8 ovarian, 78.7%; in the test with OVCAR-5 ovarian it was 93%; with OVCAR-4 ovarian it was 100%; in the test on IGROV1 ovarian, 60.9%; with OVCAR-3 ovarian it was -55.6% (active). Moreover, the growth was 59.4% in the test with HS 578T breast; 102% in the test on NCI/ADR-RES ovarian; 76% in the test with BT-549 breast; 47.2% in the test on MDA-MB-435 melanoma; -15.4% (active) in the test with SW-620 colon; 10.2% with MCF7 breast. Moreover, the values for the growth in the test on HCC-2998 colon and in the test with KM12 colon were 103% and 22.2%, respectively.
As to `CCOC(=O)C1=C(C)N2C(=NC3=C(CCCC/C3=C\c3ccccc3)C2c2ccccc2)S1` (centres undefined), the growth in the test on RPMI-8226 leukemia was 96.2%; in the test with OVCAR-8 ovarian, 103%; in the test with OVCAR-5 ovarian, 94.8%; with OVCAR-4 ovarian, 93.4%; in the test with SK-OV-3 ovarian it was 88.5%; with IGROV1 ovarian, 108%. Also, the growth in the test with OVCAR-3 ovarian is 107%; in the test on HS 578T breast, 99.6%; in the test on NCI/ADR-RES ovarian it was 101%; with T-47D breast, 78.7%; in the test with BT-549 breast, 99.1%; in the test on MDA-MB-435 melanoma it was 93.7%. The growth with SW-620 colon was 101%; with MCF7 breast, 87.8%; in the test with HCC-2998 colon, 94.9%; with KM12 colon, 97.3%.
As to `COc1cc(-c2nc(SC(C)C)nc(Nc3cccc(C)c3)c2C#N)cc(OC)c1OC`, the growth in the test with SR leukemia was 95%; in the test with OVCAR-8 ovarian, 93.5%; with OVCAR-4 ovarian, 107%; in the test with IGROV1 ovarian, 103%; in the test with OVCAR-3 ovarian it was 115%; in the test with HS 578T breast it was 104%. Moreover, the growth in the test on NCI/ADR-RES ovarian is 105%; with BT-549 breast it was 107%; in the test on MDA-MB-435 melanoma it was 107%; with SW-620 colon, 109%; with MCF7 breast, 98.1%; in the test with HCC-2998 colon it was 116%. In the test on KM12 colon, the growth is 110%.
`CC[Si](CC)(CC)OC1[C@@H](O[Si](CC)(CC)CC)[C@@H](CNC(=O)NC)O[C@H]1n1cnc2c(NC(=O)Nc3ccccc3)ncnc21` (some centres undefined): the growth was 3.35% (active) in the test with RPMI-8226 leukemia; 92.7% with OVCAR-8 ovarian; 93.6% in the test on OVCAR-5 ovarian; 94.4% in the test with OVCAR-4 ovarian; 98.2% in the test with SK-OV-3 ovarian; 73.6% in the test with IGROV1 ovarian. Further, the growth in the test with OVCAR-3 ovarian is 66.6%; with HS 578T breast it was 69.9%; in the test with NCI/ADR-RES ovarian it was 91.8%; with BT-549 breast it was 104%; in the test with MDA-MB-435 melanoma it was 65.5%; in the test with SW-620 colon, 71.6%. The growth in the test on MCF7 breast was 61.6%; with HCT-116 colon, 51.9%; in the test with HCC-2998 colon it was 96.5%; in the test on KM12 colon it was 60.8%.
With `c1ccc(-c2nc(N3CCOCC3)c3c4c(sc3n2)CCCCCC4)nc1`, the growth in the test on RPMI-8226 leukemia was 33.3%; in the test on OVCAR-8 ovarian, 42.4%; in the test with OVCAR-5 ovarian, 57.2%; with OVCAR-4 ovarian, 42.2%; with SK-OV-3 ovarian it was 65.7%; with IGROV1 ovarian it was 42.1%. The growth was 68.2% with OVCAR-3 ovarian; 25.9% in the test on NCI/ADR-RES ovarian; 17.8% in the test with T-47D breast; 58.3% with BT-549 breast; 61.9% with MDA-MB-435 melanoma; 86.9% with SW-620 colon. Further, the growth was 3.9% (active) in the test on MCF7 breast, 27.7% in the test with HCT-116 colon, 72.7% in the test on HCC-2998 colon and 44.7% in the test with KM12 colon.
As to `N#C/C(=C\c1ccc[nH]1)c1cc2ccccc2[nH]1`, the growth in the test on SR leukemia was 68.3%; with OVCAR-8 ovarian, 74.9%; in the test on OVCAR-5 ovarian, 82.4%; in the test with OVCAR-4 ovarian it was 24.1%; in the test with IGROV1 ovarian it was 59.2%; in the test with OVCAR-3 ovarian, 81.1%. Besides, the growth in the test on HS 578T breast was 87.5%; in the test on BT-549 breast, 66.9%; with MDA-MB-435 melanoma, 83.2%; in the test on SW-620 colon, 96.3%; in the test with MCF7 breast, 9.04% (active); in the test with HCT-116 colon, 63.4%. Moreover, the growth in the test with HCC-2998 colon is 63.8%; in the test with KM12 colon, 30.7%.
As for `C[C@@H](Oc1cc(-c2cnn(C3CC4(CCNCC4)C3)c2)cnc1N)c1c(F)ccc(Cl)c1Cl`, the growth in the test with RPMI-8226 leukemia is -40.1% (active); with OVCAR-8 ovarian, 39.8%; in the test on OVCAR-5 ovarian, 27.8%; in the test on OVCAR-4 ovarian, 40.7%; in the test with SK-OV-3 ovarian, 62.6%; in the test with IGROV1 ovarian, 47.7%. Also, the growth with OVCAR-3 ovarian is 44.4%; in the test with HS 578T breast it was 25.6%; in the test on T-47D breast it was -27.9% (active); in the test with BT-549 breast it was 58.6%; in the test with MDA-MB-435 melanoma, -70.4% (active); in the test with SW-620 colon it was -46% (active). The growth in the test with MCF7 breast was -34.6% (active); in the test with HCT-116 colon, -22.5% (active); in the test on HCC-2998 colon, 6.25% (active).
As for `CCN(c1ccc(C(=O)N2CCN(c3ccccc3)CC2)cc1)S(C)(=O)=O`, the growth in the test with RPMI-8226 leukemia was 102%; with OVCAR-8 ovarian it was 103%; with OVCAR-5 ovarian, 109%; in the test on OVCAR-4 ovarian, 107%; with SK-OV-3 ovarian, 106%; in the test with IGROV1 ovarian, 107%. Besides, the growth in the test on OVCAR-3 ovarian was 106%; in the test on HS 578T breast, 105%; with NCI/ADR-RES ovarian, 108%; in the test on T-47D breast it was 93.2%; in the test on BT-549 breast it was 108%; in the test with MDA-MB-435 melanoma, 106%. In addition, the growth is 108% with SW-620 colon, 101% with HCT-116 colon, 102% in the test with HCC-2998 colon and 101% in the test on KM12 colon.
Consider `Cc1ccc(C(=O)O[C@H](C(=O)O)[C@H](OC(=O)c2ccc(C)cc2)C(=O)O)cc1`, for which the results for the growth in the test with SR leukemia and in the test on T-47D breast were 87.5% and 93.6%, respectively.
As to `Cc1ccc(S(=O)(=O)N(c2ccc(Cl)cc2)c2ccc(Br)cc2C(=O)O)cc1`, the growth is 108% in the test with RPMI-8226 leukemia; 101% in the test on OVCAR-8 ovarian; 101% in the test on OVCAR-5 ovarian; 116% in the test with OVCAR-4 ovarian; 112% with SK-OV-3 ovarian; 109% in the test with IGROV1 ovarian. Also, the growth in the test with OVCAR-3 ovarian is 120%; in the test on HS 578T breast it was 102%; in the test with NCI/ADR-RES ovarian, 115%; in the test on BT-549 breast, 134%; in the test on MDA-MB-435 melanoma, 107%; with SW-620 colon it was 104%. Also, the growth in the test with MCF7 breast is 104%; with HCT-116 colon, 113%; in the test with HCC-2998 colon, 115%; in the test on KM12 colon it was 108%.
As to `Cc1c(NCC(=O)Nc2nc3ccccc3[nH]2)c(=O)n(-c2ccccc2)n1C`, the growth with RPMI-8226 leukemia is 96.7%; with OVCAR-8 ovarian, 99.9%; in the test on OVCAR-5 ovarian, 92.5%; in the test with OVCAR-4 ovarian, 88.3%; in the test with SK-OV-3 ovarian, 106%; in the test on IGROV1 ovarian it was 102%. The growth with OVCAR-3 ovarian is 109%; in the test with HS 578T breast, 101%; in the test on NCI/ADR-RES ovarian it was 101%; in the test with T-47D breast, 97.8%; in the test on BT-549 breast it was 110%; in the test with MDA-MB-435 melanoma it was 103%. For the same molecule, the growth in the test with SW-620 colon was 103%; in the test with MCF7 breast it was 89.4%; in the test with HCT-116 colon, 101%; in the test with HCC-2998 colon, 114%; in the test with KM12 colon it was 112%.
